Assay [1] is described as follows: NCI Yeast Anticancer Drug Screen. Data for the rad50 strain (AID 155).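 Also: 0% = growth of vehicle-only cultures of the same strain.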 The conditions noted are these: S. cerevisiae rad50 strain growth inhibition, hits give high values. Put shortly: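 Genetically altered yeast (DNA repair pathway); compound treatment; growth inhibition vs vehicle ctrl.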
The nature of assay [2]: NCI Yeast Anticancer Drug Screen. Data for the mec2-1 strain (AID 157). The conditions noted are these: S. cerevisiae mec2-1 strain, hits give high values. Put shortly: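 Yeast mec2-1 mutant treated with compound. Readout: growth inhibition vs vehicle controls.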
Assay [3] in a line: NCI Yeast Anticancer Drug Screen. Data for the sgs1 mgt1 strain (AID 161).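 Also: 0% = growth of cultures given vehicle only.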 The conditions noted are these: S. cerevisiae sgs1 mgt1 strain, hits give high values. In short, it runs like this: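 Inhibition of yeast growth, normalised to vehicle-treated controls, is reported for a strain bearing genetic alterations in DNA damage repair.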
A short description of assay [4]: NCI Yeast Anticancer Drug Screen. Data for the cln2 rad14 strain (AID 165).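 Also: 0% = growth equal to vehicle treated cultures.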 The conditions noted are these: S. cerevisiae cln2 rad14 strain, hits give high values. Put shortly:
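cln2 rad14 yeast strain; compound exposure; growth inhibition read vs vehicle controls.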

A short description of assay [5]: NCI Yeast Anticancer Drug Screen. Data for the bub3 strain (AID 167). The conditions noted are these: S. cerevisiae bub3 mutant strain, hits give high values. Put shortly: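 Yeast carrying a defined mutation is treated with each compound, and growth is compared with that of vehicle-exposed cells to give inhibition.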
Assay [6] is described as follows: NCI Yeast Anticancer Drug Screen. Data for the mlh1 rad18 strain (AID 175). The conditions noted are these: S. cerevisiae mlh1 rad18 strain growth inhibition, hits give high values. Put shortly:
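Yeast w/ defined DNA-repair lesions; compound exposure; growth vs vehicle controls → % inhibition.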

The mark [7] stands for this setting: at 5.0 µM (retest, dose inferred, filed as 0.5).
Setting [8] is: at 50.0 µM (retest, dose inferred, filed as 5.0).

The values that follow come from PubChem BioAssay (NCI).

SMILES strings stand for the structures. About 79,000 compounds went through this panel and 15% of them were active in at least one assay; those are over-represented in the sample as a whole. Values without a mark were called inactive. Activity calls are given as the source filed them. Rule as the data show it: active = growth inhibition above about 70%; inactive = the rest.

Consider `[Br][Ni][Br].c1ccc(CN2CCN(Cc3ccccc3)CCN(Cc3ccccc3)CCN(Cc3ccccc3)CC2)cc1`, for which the growth inhibition in assay [1] (setting [7]) is 0%; in assay [1] (setting [8]) it was 82% (active); in assay [1] (at 50.0 µM), 96.7% (active); in assay [2] (setting [7]), 0%; in assay [2] (setting [8]) it was 62%; in assay [2] (at 50.0 µM), 98.3% (active). Moreover, the growth inhibition in assay [3] (setting [7]) is -2%; in assay [3] (setting [8]) it was 65%; in assay [3] (at 50.0 µM), 97.6% (active); in assay [4] (setting [7]), -2%; in assay [4] (setting [8]), 78% (active); in assay [4] (at 50.0 µM), 98.2% (active). The growth inhibition was 3% in assay [5] (setting [7]); 92% (active) in assay [5] (setting [8]); 98.5% (active) in assay [5] (at 50.0 µM); 3% in assay [6] (setting [7]); 92% (active) in assay [6] (setting [8]); 98.2% (active) in assay [6] (at 50.0 µM).
Regarding `O=C(COc1ccc(Cl)c(Cl)c1)N(Cc1ccccc1)Cc1ccc[n+](Cc2ccc(Cl)cc2S(=O)(=O)F)c1`, the growth inhibition in assay [1] (setting [7]) is 8%; in assay [1] (setting [8]) it was 84% (active); in assay [1] (at 50.0 µM), 54%; in assay [2] (setting [7]), 44%; in assay [2] (setting [8]), 42%; in assay [2] (at 50.0 µM), 54.9%. Moreover, the growth inhibition in assay [3] (setting [7]) is 2%; in assay [3] (setting [8]) it was 62%; in assay [3] (at 50.0 µM), -0.3%; in assay [4] (setting [7]), 10%; in assay [4] (setting [8]) it was 78% (active); in assay [4] (at 50.0 µM), 50.4%. Moreover, the growth inhibition in assay [5] (setting [7]) was 2%; in assay [5] (setting [8]), 82% (active); in assay [5] (at 50.0 µM), 42.4%; in assay [6] (setting [7]), 6%; in assay [6] (setting [8]), 96% (active); in assay [6] (at 50.0 µM) it was 60.1%.
Turning to `NP(N)(=O)Nc1ccccc1`, the growth inhibition is -1% in assay [1] (setting [7]); -2% in assay [1] (setting [8]); 7.75% in assay [1] (at 50.0 µM); 2% in assay [2] (setting [7]); -2% in assay [2] (setting [8]); -22.4% in assay [2] (at 50.0 µM). Moreover, the growth inhibition was -1% in assay [3] (setting [7]); -1% in assay [3] (setting [8]); -23.9% in assay [3] (at 50.0 µM); 0% in assay [4] (setting [7]); -2% in assay [4] (setting [8]); 66.7% in assay [4] (at 50.0 µM). In addition, the growth inhibition in assay [5] (setting [7]) was 2%; in assay [5] (setting [8]), -6%; in assay [5] (at 50.0 µM), -8%; in assay [6] (setting [7]) it was -2%; in assay [6] (setting [8]) it was 0%; in assay [6] (at 50.0 µM), 3.6%.
With `CCCCCCCCCCCCNCCc1ccccc1`, the growth inhibition in assay [1] (setting [7]) is 99% (active); in assay [1] (setting [8]), 99% (active); in assay [1] (at 50.0 µM), 98.2% (active); in assay [2] (setting [7]) it was 99% (active); in assay [2] (setting [8]), 98% (active); in assay [2] (at 50.0 µM), 98.8% (active). Besides, the growth inhibition is 99% (active) in assay [3] (setting [7]); 98% (active) in assay [3] (setting [8]); 98.9% (active) in assay [3] (at 50.0 µM); 99% (active) in assay [4] (setting [7]); 98% (active) in assay [4] (setting [8]); 98% (active) in assay [4] (at 50.0 µM). Besides, the growth inhibition in assay [5] (setting [7]) was 99% (active); in assay [5] (setting [8]), 98% (active); in assay [5] (at 50.0 µM) it was 98.2% (active); in assay [6] (setting [7]) it was 99% (active); in assay [6] (setting [8]) it was 98% (active); in assay [6] (at 50.0 µM) it was 98.8% (active).
For `CC(=O)NC1C(S[As](C)C)OC(COC(C)=O)C(OC(C)=O)C1OC(C)=O` (configuration not stated), the growth inhibition in assay [1] (setting [7]) is 59%; in assay [1] (setting [8]), 98% (active); in assay [1] (at 50.0 µM) it was 91% (active); in assay [2] (setting [7]), 18%; in assay [2] (setting [8]), 95% (active); in assay [2] (at 50.0 µM), 92.4% (active). Further, the growth inhibition in assay [3] (setting [7]) is 21%; in assay [3] (setting [8]), 54%; in assay [3] (at 50.0 µM), 88.5% (active); in assay [4] (setting [7]) it was 12%; in assay [4] (setting [8]), 73% (active); in assay [4] (at 50.0 µM), 88.7% (active). For the same molecule, the growth inhibition in assay [5] (setting [7]) was 55%; in assay [5] (setting [8]), 98% (active); in assay [5] (at 50.0 µM), 86.1% (active); in assay [6] (setting [7]), 44%; in assay [6] (setting [8]), 98% (active); in assay [6] (at 50.0 µM) it was 89.5% (active).
As to `Fc1ccc(NP(=S)(Nc2ccc(F)cc2F)Nc2ccc(F)cc2F)c(F)c1`, the growth inhibition is 33% in assay [1] (setting [7]); 99% (active) in assay [1] (setting [8]); 99.2% (active) in assay [1] (at 50.0 µM); 42% in assay [2] (setting [7]); 99% (active) in assay [2] (setting [8]); 99.3% (active) in assay [2] (at 50.0 µM). Further, the growth inhibition was 39% in assay [3] (setting [7]); 99% (active) in assay [3] (setting [8]); 99% (active) in assay [3] (at 50.0 µM); 56% in assay [4] (setting [7]); 99% (active) in assay [4] (setting [8]); 98.7% (active) in assay [4] (at 50.0 µM). Moreover, the growth inhibition was 26% in assay [5] (setting [7]); 99% (active) in assay [5] (setting [8]); 98.8% (active) in assay [5] (at 50.0 µM); 30% in assay [6] (setting [7]); 98% (active) in assay [6] (setting [8]); 99.2% (active) in assay [6] (at 50.0 µM).
`CCCCC(CC)CNP(=S)(NCC(CC)CCCC)NCC(CC)CCCC` (configuration not stated): the growth inhibition in assay [1] (setting [7]) is -3%; in assay [1] (setting [8]) it was 37%; in assay [1] (at 50.0 µM), 58.9%; in assay [2] (setting [7]), -3%; in assay [2] (setting [8]) it was 30%; in assay [2] (at 50.0 µM), 9.55%. The growth inhibition was -4% in assay [3] (setting [7]); 27% in assay [3] (setting [8]); 6.25% in assay [3] (at 50.0 µM); -2% in assay [4] (setting [7]); 20% in assay [4] (setting [8]); 35.8% in assay [4] (at 50.0 µM). Moreover, the growth inhibition in assay [5] (setting [7]) was -5%; in assay [5] (setting [8]), 37%; in assay [5] (at 50.0 µM), 13.4%; in assay [6] (setting [7]), -5%; in assay [6] (setting [8]), 33%; in assay [6] (at 50.0 µM), 69.1%.
Consider `Cc1ccc(S)cc1.[Pb]`, for which the growth inhibition in assay [1] (setting [7]) was 0%; in assay [1] (setting [8]), 30%; in assay [1] (at 50.0 µM), 20.1%; in assay [2] (setting [7]), 2%; in assay [2] (setting [8]), 6%; in assay [2] (at 50.0 µM), 43.1%. Besides, the growth inhibition in assay [3] (setting [7]) is 3%; in assay [3] (setting [8]) it was 28%; in assay [3] (at 50.0 µM), 44.5%; in assay [4] (setting [7]) it was 5%; in assay [4] (setting [8]), 2%; in assay [4] (at 50.0 µM), -1.55%. For the same molecule, the growth inhibition in assay [5] (setting [7]) was 3%; in assay [5] (setting [8]), 50%; in assay [5] (at 50.0 µM) it was 95.9% (active); in assay [6] (setting [7]) it was 0%; in assay [6] (setting [8]) it was 13%; in assay [6] (at 50.0 µM), 83.8% (active).
`Nc1c(Br)cc(Br)c2c1C(=O)c1ccccc1C2=O`: the growth inhibition in assay [1] (setting [7]) is 5%; in assay [1] (setting [8]) it was -1%; in assay [1] (at 50.0 µM), -10.6%; in assay [2] (setting [7]), 2%; in assay [2] (setting [8]), 0%; in assay [2] (at 50.0 µM) it was -9.45%. In addition, the growth inhibition in assay [3] (setting [7]) is 3%; in assay [3] (setting [8]) it was 0%; in assay [3] (at 50.0 µM), 11.6%; in assay [4] (setting [7]), 0%; in assay [4] (setting [8]) it was 3%; in assay [4] (at 50.0 µM) it was 41.9%. The growth inhibition in assay [5] (setting [7]) is 1%; in assay [5] (setting [8]), 4%; in assay [5] (at 50.0 µM) it was 7.65%; in assay [6] (setting [7]), 9%; in assay [6] (setting [8]), -1%; in assay [6] (at 50.0 µM), 4.5%.
